Drawing on PubChem BioAssay (Tox21), this text covers Potency for 40 compounds.

“And” between values parts separate entries of the source, which are not always exact repeats. Identical values can stand only once. Inconclusive results are not listed. Where a call stands in place of a potency, no number is given. Some compounds were tested as several samples or in several runs, with calls that do not always agree. The source made the active and inactive calls. The call rests on the fitted dose curve; in most records, active means well fitted cell-killing curve with a large enough effect in the repeat runs; inconclusive means weak or mixed curves, or effect the other way; inactive means no such curve, though single readings can be large or run the other way.
Potency means the concentration at half of the fitted maximal effect.

This assay is described as follows: qHTS assay for identifying genotoxic compounds that show differential cytotoxicity against isogenic chicken DT40 cell lines with known DNA damage response pathways - wild type cell line (AID 743012). Further: nearly all actives have a fitted effect of over 60% in size. Conditions: DT40 wild type chicken cells viability, CellTiter-Glo, 40 h; series mostly up to 68.4 µM. An excerpt:
U.S. Tox21 Program National Center for Advancing Translational Sciences [NCATS] NIH Chemical Genomics Center [NCGC] U.S. Environmental Protection Agency [EPA] National Institutes of Environmental Health Sciences [NIEHS] National Toxicology Program [NTP] U.S. Food and Drug Administration [FDA] Tox21 Assay Overview: DNA repair pathways play a critical role in cellular homeostasis by repairing DNA damage induced by endogenous processes and xenobiotics. Isogenic chicken DT40 cell lines deficient in different DNA repair pathways can be used to identify genotoxic compounds and aid in characterizing the nature of the DNA damage induced. Two DNA repair-deficient cell lines with disrupted genes, Rad54/Ku70 or Rev3, were used to screen the Tox21 10K compound library. Possible genotoxicity was based on the presence of a significant increase in cytotoxicity in one or more of the DNA repair-deficient cell lines compared to that observed in the parental DNA repair-proficient cell line. CellTiter Glo viability assay (Promega, Madison, WI) was used to measure cell viability in these cells after compound treatment. This assay includes the data from the wild type cell line.
Tox21 Assay Protocol Summary: 300 DT40 wild type cells in 5 uL/well were dispensed into white, solid-bottom 1536-well plates using a Multidrop Combi (ThermoFisher Scientific, Waltham, MA) dispenser. After the assay plates were incubated at 37 C/5% CO2 for approximately 0.5 hour, 23 nL of compounds dissolved in DMSO, positive controls or DMSO only was transferred into the assay plate by a pintool work station (Kalypsys, San Diego, CA). The assay plates were incubated at 37 C/5% CO2 for 40 hours. After 5 uL per well of CellTiter-Glo reagent was added into each well of the assay plates, the plates were incubated for 30 min at room temperature and the luminescence intensity of the plates was measured using a ViewLux (PerkinElmer, Shelton, CT) plate reader.
Consider `NS(=O)(=O)c1cc2c(cc1Cl)NCNS2(=O)=O`, for which the Potency result is “inactive”. Consider `CC1(C)S[C@@H]2[C@H](NC(=O)[C@H](N)c3ccccc3)C(=O)N2[C@H]1C(=O)O`, for which the Potency entry is “inactive”. Consider `C=CCc1ccc(O)c(OC)c1`, for which the Potency entry is “inactive”. With `CCCCCCCC(=O)OCC(COC(=O)CCCCCCC)OC(=O)CCCCCCC`, the Potency entry was “inactive”. Take `CC(C)NCC(O)c1ccc(O)c(O)c1` (stereo not given): the Potency entry was “inactive and 61.1 µM (active)”. `O=C1O[C@H]([C@@H](O)CO)C(O)=C1O`: the Potency result was “inactive and 54.5 µM (active)”. With `CN[C@H]1CC[C@@H](c2ccc(Cl)c(Cl)c2)c2ccccc21`, the Potency is 5.96 µM (active). Take `C[C@](N)(Cc1ccc(O)c(O)c1)C(=O)O`: the Potency entry was “inactive”. `CCCCNC(=O)NS(=O)(=O)c1ccc(C)cc1`: the Potency result is “inactive”. As for `Cc1ccc(S(=O)(=O)O)cc1`, the entry is “inactive”.

Take `NC(=O)c1cccnc1`: the Potency result is “inactive”.

For `CC12CCC(CC1)C(C)(C)O2`, the Potency result is “inactive”. As to `Cc1c(C(=O)O)c(O)cc2c1C(=O)c1c(O)c([C@@H]3O[C@H](CO)[C@@H](O)[C@H](O)[C@H]3O)c(O)c(O)c1C2=O`, the Potency entry was “inactive”. `CN1CCc2cccc3c2[C@H]1Cc1ccc(O)c(O)c1-3`: the Potency was 9.44 µM (active) and 15.5 µM (active) and 12.8 µM (active). Turning to `COc1ccc(OC(F)(F)F)cc1CN[C@H]1CCCN[C@H]1c1ccccc1`, the Potency is 15.4 µM (active). For the compound `O=C1NS(=O)(=O)c2ccccc21`, the Potency result is “inactive”. Take `CCCCC1(COC(=O)CCC(=O)O)C(=O)N(c2ccccc2)N(c2ccccc2)C1=O`: the Potency entry is “inactive”. For the compound `CCN(CC)C(=O)c1cccc(C)c1`, the Potency result is “inactive”. As for `CC1(C)O[C@@H]2C[C@H]3[C@@H]4CCC5=CC(=O)C=C[C@]5(C)[C@@]4(F)[C@@H](O)C[C@]3(C)[C@]2(C(=O)CO)O1`, the Potency entry was “inactive”.

For `O=c1[nH]cnc2c1ncn2[C@H]1CC[C@@H](CO)O1`, the Potency entry is “inactive”. For `CC(=O)C(=O)O`, the Potency result was “inactive”. Regarding `NC(CO)(CO)CO`, the Potency entry was “inactive”. As for `Nc1c2c(nc3ccccc13)CCCC2`, the entry is “inactive and 27.3 µM (active)”; as for `CN(C)CCOC(C)(c1ccccc1)c1ccccn1` (stereo not given), “inactive”; as for `CCN(Cc1c(F)cccc1Cl)c1c([N+](=O)[O-])cc(C(F)(F)F)cc1[N+](=O)[O-]`, 30.6 µM (active). Regarding `CCCCCCCCCCCC[N+](C)(C)Cc1ccccc1`, the Potency is 422 nM (active) and 151 nM (active) and 1.05 µM (active). As to `OC[C@H]1O[C@H](O[C@]2(CCl)O[C@H](CCl)[C@@H](O)[C@@H]2O)[C@H](O)[C@@H](O)[C@H]1Cl`, the Potency entry is “inactive”.

In the case of `C1CCC(C(CC2CCCCN2)C2CCCCC2)CC1` (stereo not given), the Potency is 2.66 µM (active).

With `CC(=O)Nc1c(I)c(NC(C)=O)c(I)c(C(=O)O)c1I`, the Potency result is “inactive”.

For the compound `O=c1[nH]cc(F)c(=O)[nH]1`, the Potency is 21.1 µM (active) and 27.9 µM (active). As for `CCOC(N)=O`, the entry is “inactive”. As for `CC(=O)CCC(=O)O`, the Potency entry was “inactive”.

In the case of `CN(N=O)C(=O)N[C@@H]1[C@@H](O)[C@H](O)[C@@H](CO)O[C@@H]1O`, the Potency result is “inactive”. For the compound `O=C(Nc1ncc([N+](=O)[O-])s1)c1cccs1`, the Potency was 23.7 µM (active). As for `CCc1nc(N)nc(N)c1-c1ccc(Cl)cc1`, the figure is 596 nM (active) and 139 nM (active) and 273 nM (active); as for `C/C=C/C=C/C(=O)O`, “inactive and 61.1 µM (active)”; as for `C=C1CC[C@H](O)C/C1=C\C=C1/CCC[C@]2(C)[C@@H]([C@H](C)CCCC(C)C)CC[C@@H]12`, 11.9 µM (active) and 54 µM (active).

Consider `Nc1c(N=Nc2ccc(-c3ccc(N=Nc4cc(S(=O)(=O)O)c5ccccc5c4N)cc3)cc2)cc(S(=O)(=O)O)c2ccccc12`, for which the Potency entry is “inactive and 6.85 µM (active)”. `COc1ccc2c(c1)c(CC(=O)O)c(C)n2C(=O)c1ccc(Cl)cc1`: the Potency entry is “inactive”.

Regarding `CNNCc1ccc(C(=O)NC(C)C)cc1`, the Potency result was “inactive”.
